# Bioassay records (PubChem BioAssay)
# TSHR agonist: qHTS Assay for Agonists of the Thyroid Stimulating Hormone Receptor | Potency, µM (top dose mostly 57.1 µM), for inactives: at the highest dose activation, hits mostly activators | HEK293-CNG-TSHR cells (CNG channel as cAMP sensor), membrane potential dye, cAMP | AID 926, 2007 | 0.48% of 73,000 active | Thyrotropin receptor (Homo sapiens), P16473; active = well fitted activation curve with a large enough effect in the main read-out, with a control signal flat, not every such curve was filed as active; inconclusive = small, poorly fitted or top-dose-only effect, or a change in a side signal; inactive = no such curve, though single readings can be large or run the other way; % of control where 0% means no effect;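 also: the control signal comes from parental cells without the receptor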
# Target sequence (P16473 whole entry, looked up): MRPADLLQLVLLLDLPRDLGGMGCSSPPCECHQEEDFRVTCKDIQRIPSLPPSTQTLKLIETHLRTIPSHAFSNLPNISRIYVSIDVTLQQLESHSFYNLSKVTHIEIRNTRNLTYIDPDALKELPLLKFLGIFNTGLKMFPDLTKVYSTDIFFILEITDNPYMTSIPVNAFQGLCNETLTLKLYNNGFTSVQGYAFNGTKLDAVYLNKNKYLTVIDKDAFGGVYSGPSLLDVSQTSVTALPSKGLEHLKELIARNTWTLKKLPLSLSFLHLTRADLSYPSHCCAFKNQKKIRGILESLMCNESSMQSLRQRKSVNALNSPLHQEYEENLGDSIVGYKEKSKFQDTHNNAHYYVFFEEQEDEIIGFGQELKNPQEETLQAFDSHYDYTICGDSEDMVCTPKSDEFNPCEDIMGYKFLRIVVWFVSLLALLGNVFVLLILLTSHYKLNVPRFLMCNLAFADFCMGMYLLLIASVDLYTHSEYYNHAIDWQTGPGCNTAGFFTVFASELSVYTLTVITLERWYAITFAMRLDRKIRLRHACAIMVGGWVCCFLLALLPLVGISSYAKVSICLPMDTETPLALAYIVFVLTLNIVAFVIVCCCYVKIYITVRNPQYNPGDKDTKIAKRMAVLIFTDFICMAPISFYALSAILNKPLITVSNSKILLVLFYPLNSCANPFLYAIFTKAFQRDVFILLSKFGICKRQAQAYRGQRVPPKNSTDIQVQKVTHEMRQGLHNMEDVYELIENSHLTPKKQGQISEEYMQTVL
#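 HEK 293 cells stably expressing TSHR and a modified CNG channel, with CNG-only parental cells as counterscreen, were preloaded 60 min at room temperature with membrane potential dye containing 100 uM RO 20-1724. Compound exposure was 30 min, and depolarization was read as fluorescence at 590 nm.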
# Imprint erasure: qHTS Assay for Compounds that Induce Erasure of Genomic Imprints; mouse ES Peg3-LacZ reporter, beta-gal luminescence, 40 h; Potency, µM (highest dose often 60.7 µM), inactives show top-dose activity change, positive = activation, usual class: activators; 0.02% of 110,000 active
#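 Gelatin-coated wells received 300 freshly trypsinized female ES cells with a Peg3LacZ-Neo reporter on the maternal allele, then incubated 40 hours at 37C. BetaGlo was added for 5 minutes at room temperature before a single luminescence read.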
# HEK293 cAMP cs: qHTS Assay for Agonists of the Thyroid Stimulating Hormone Receptor: Activators of Intracellular cAMP Concentrations in Parental HEK 293. parental HEK293 CNG cAMP sensor, membrane potential fluorescence. Potency, µM (doses to about 57.1 µM), for inactives: at the highest dose activation, most hits filed as activators. 2.5% of 73,000 active; also: % of control where 0% means no effect; nearly all actives have a fitted effect of over 55% in size
#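 Counterscreen for endogenous-receptor signalling: CNG-channel HEK 293 cells report cAMP rise by membrane depolarization. After 60 min dye equilibration with 100 uM RO 20-1724, compounds incubated 30 min before bottom-read fluorescence at 590 nm.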
# Starred values were filed as active, the others as inactive; ? = inconclusive; . = no result given; ! = repeats disagree; [ ] = remark or other dose. This is one part of a sample in which hits are shown more often than they occur. Unless noted, calls follow the shape of the dose curve; as a rule, active = well fitted activation curve with a large enough effect; inconclusive = small, poorly fitted or top-dose-only effect; inactive = no such curve, though single readings can be large or run the other way. Potency is read from the fitted curve at half-maximal effect.
SMILES,TSHR agonist,Imprint erasure,HEK293 cAMP cs
Cc1cc(C)n(-c2nnc(C)n2/N=C/c2ccccc2OCc2ccccc2Cl)n1,?,-24.6%,1.26µM*
CCN(CC)S(=O)(=O)c1ccc(-c2nnc(SCC(=O)N3CCOCC3)o2)cc1,7.0%,-6.0%,-16.5%
COCC(=O)N1CCC2(CC1)CN(C(=O)Nc1ccccc1)C2,0.6%,.,-1.7%
CCOC(=O)c1cccc(NC(=O)c2cc3sccc3n2C)c1,?,-22.4%,10µM*
CCCC(c1nnnn1Cc1ccc(F)cc1)N1CCN(C2CCCCC2)CC1 (centres undefined),?,3.6%,?
Cn1c(=O)n(C/C=C/c2ccccc2)c(=O)c2c1nc1n2CCN1c1ccc(F)cc1,.,-4.9%[10.9 µM],.
CCC1CN(C(=O)N2CCC(C(=O)NCCCc3ccccc3)CC2)c2ccccc2O1 (centres undefined),.,-10.5%[10.9 µM],.
CCCCCn1c(CNC(=O)c2ccccc2)nc2ccccc21,.,-6.7%[10.9 µM],.
O=C(CCCCCn1c(=O)c2sccc2n(Cc2ccccc2Cl)c1=O)NCc1ccc2c(c1)OCO2,.,-3.0%[10.9 µM],.
Cc1nn(C(C)C(=O)Nc2cccc(F)c2)c(=O)c2c1sc1ccccc12 (centres undefined),.,-4.3%[10.9 µM],.
O=P(O)(O)C(O)C(F)(F)C(F)(F)C(F)(F)C(F)F (centres undefined),?,15.2%,3.98µM*
CCOC(=O)c1cccc(NC(=O)c2cc3sccc3n2Cc2ccc(Cl)cc2)c1,.,-21.3%[10.9 µM],.
O=C1C2=C(Nc3ccccc3SC2c2ccco2)c2ccccc21 (centres undefined),2µM*,-11.6%,-23.1%
CCOc1ccccc1CNC(=O)c1cccn1-c1nnc(N2CCCC2)s1,.,-11.5%[10.9 µM],.
O=C(NCc1ccco1)C1CCCN(S(=O)(=O)c2ccc(-n3cnnn3)cc2)C1 (centres undefined),?,9.6%,20µM*
CC(=O)c1cc(-c2ccccc2)n(CC(=O)NCc2cccs2)c1C,?,-8.4%,15.8µM*
COC(=O)[C@@]1(Cc2ccc(OC)cc2)[C@H]2c3cc(C(=O)N4CCCC4)n(C[C@H](O)CO)c3C[C@H]2CN1C(=O)c1ccccc1,3.2%,-7.2%,5.3%
Cc1ccc(CNC(=O)C2CCCN(c3nc4c(C)cc(C)cc4s3)C2)cc1 (centres undefined),.,3.4%[10.9 µM],.
COc1ccccc1NC(=O)CC(c1cc(OC)c(OC)c(OC)c1)N1Cc2ccccc2C1=O (centres undefined),.,-8.2%[10.9 µM],.
CCCCC(c1nnnn1C1CCCC1)N1CCN(C2CCCC2)CC1 (centres undefined),?,-2.3%,?
CCc1nnc(NC(=O)CSc2nnc(-c3ccccc3O)n2-c2ccc(C)cc2C)s1,?,-13.3%,20µM*
COc1ccccc1CNC(=O)c1nnn(CC(=O)Nc2c(C)cccc2C)c1N,.,10.7%[10.9 µM],.
CCOC(=O)c1sc(NC(=O)CN2CCCC2)c(C(=O)OCC)c1C,24.5%,-0.8%,24.9%
Cc1ccc(Cl)cc1NC(=O)Cn1cccc1,4.3%[11.4 µM],-3.6%,21.9%
CCOC(=O)N1CCc2c(sc3c2c(=O)n(-c2ccc(Cl)cc2)c(=O)n3CC(=O)Nc2ccccc2)C1,.,-4.8%[10.9 µM],.
SMILES,TSHR agonist,Imprint erasure,HEK293 cAMP cs
CCc1ccc(CNC(=O)Cc2c(C(=O)O)c(C)cn2C)cc1,.,-5.4%[10.9 µM],.
CC#CCOC(=O)C1=CCCN(C)C1,7.8%,-5.9%,8.7%
CCOc1ccccc1C(=O)Nc1cc(OC)ccc1OC,?,.,25.1µM*
CCOc1ccccc1-n1cc2c(c1-c1ccc(OC)cc1)c(=O)n(C)c(=O)n2C,.,7.8%[10.9 µM],.
O=C(NCc1ccccc1Br)c1ccc2nc(N3CCCCC3)sc2c1,.,1.9%[10.9 µM],.
CCOC(=O)C1CCCN(c2nc(C)nc3c2oc2ccccc23)C1 (centres undefined),23.7%,-2.1%,11.4%
Cc1ccc(N2C(=O)C(CC(=O)Nc3cccc(F)c3)N(CCc3ccccc3F)C2=O)cc1 (centres undefined),.,-8.9%[10.9 µM],.
O=c1[nH]c(C(F)(F)F)nc2c1nnn2Cc1ccccc1F,?,16.6%,25.1µM*
COC(=O)c1cc2c(C)nn(-c3ccccc3)c2s1,15.9%,.,29.5%
COc1ccc(C(=O)N2CCC3(CCN(Cc4ccccc4OC)CC3)CC2)cc1,1.1%,.,10.7%
N/N=C1/CC(=O)NC(=O)N1,-1.3%[11.4 µM],-7.3%[10.9 µM],-4.3%[11.4 µM]
COc1ccc(OCC(=O)NCC2(N3CCN(C)CC3)CCCCC2)cc1,.,-13.1%[10.9 µM],.
CCC1=C2CC[C@H]3C(=O)N(CC)C(=O)[C@H]3[C@H]2[C@@]2(C)C(=O)N(CC(=O)OC)C(=O)N2C1=O,.,-6.7%,.
COc1cc2c(cc1OC)[C@@H]1C(=O)c3ccc4c(c3O[C@@H]1CO2)C=CC(C)(C)O4,?,-19.7%,20µM*
Cc1nc2cnc(Oc3cccc(Cl)c3)nc2n(CCc2ccccc2)c1=O,?,.,3.16µM*
Cc1ccc(CNC(=O)Cn2nc(N3CCN(c4ccccc4)CC3)ccc2=O)cc1,.,-9.8%[10.9 µM],.
COc1ccc2c(c1)[N+](=O)C(/C(C)=N/NC(N)=S)=C(C)[N+]2=O,.,-1.2%[10.9 µM],.
CNCC[C@@H](Oc1ccccc1C)c1ccccc1,?,-26.0%,31.6µM*
Cc1cc(C)nc(SCc2nnc(SCc3ccccc3Cl)o2)n1,?,.,20µM*
O=S(=O)(NCCNC/C=C\c1ccc(Br)cc1)c1cccc2cnccc12,-36.9%,.,17.2%
Cc1sc2ccccc2[n+]1CCC(=O)O,?,2.1%[10.9 µM],?
CCCCC[C@H](O)/C=C\[C@@H]1[C@H](O)CC(=O)[C@@H]1CCCCCCC(=O)O,?,-5.5%[16.8 µM],0.0025µM*
COC(=O)c1ccccc1NC(=O)c1ccccc1OC,?,-4.5%,15.8µM*
O=C(COc1ccc(F)cc1)Nc1ccc(OCc2cc(=O)n3ccsc3n2)cc1,.,-9.9%[10.9 µM],.
Cc1cc2oc3c(c(=O)c2cc1C)C1(C(=O)N(C)c2ccccc21)N(CCO)C3=O (centres undefined),.,-6.7%[10.9 µM],.
COc1ccc2nc3oc(C(=O)N4CCN(c5cc(C)ccc5C)CC4)cc3cc2c1,.,-12.6%[10.9 µM],.
CCN(CC)CCCNC(=O)c1ccc2c(c1)NC(=O)C(CS(=O)(=O)Cc1cccc(Br)c1)N2 (centres undefined),.,-11.1%[10.9 µM],.
CCCCSCCCNC(=O)c1cn(CC)c2ccc(S(=O)(=O)N3CCCCCC3)cc2c1=O,.,-7.2%[10.9 µM],.
